Molecules are shown by their SMILES. The whole screen tested about 400,000 compounds, of which about 2,100 (0.53%) were called active. Not shown: some 14% with an inconclusive outcome. The rule behind the calls is not given here. This excerpt belongs to a sample that is enriched for actives.

Chain of Ataxin-2 (Homo sapiens) (Q99700 whole entry): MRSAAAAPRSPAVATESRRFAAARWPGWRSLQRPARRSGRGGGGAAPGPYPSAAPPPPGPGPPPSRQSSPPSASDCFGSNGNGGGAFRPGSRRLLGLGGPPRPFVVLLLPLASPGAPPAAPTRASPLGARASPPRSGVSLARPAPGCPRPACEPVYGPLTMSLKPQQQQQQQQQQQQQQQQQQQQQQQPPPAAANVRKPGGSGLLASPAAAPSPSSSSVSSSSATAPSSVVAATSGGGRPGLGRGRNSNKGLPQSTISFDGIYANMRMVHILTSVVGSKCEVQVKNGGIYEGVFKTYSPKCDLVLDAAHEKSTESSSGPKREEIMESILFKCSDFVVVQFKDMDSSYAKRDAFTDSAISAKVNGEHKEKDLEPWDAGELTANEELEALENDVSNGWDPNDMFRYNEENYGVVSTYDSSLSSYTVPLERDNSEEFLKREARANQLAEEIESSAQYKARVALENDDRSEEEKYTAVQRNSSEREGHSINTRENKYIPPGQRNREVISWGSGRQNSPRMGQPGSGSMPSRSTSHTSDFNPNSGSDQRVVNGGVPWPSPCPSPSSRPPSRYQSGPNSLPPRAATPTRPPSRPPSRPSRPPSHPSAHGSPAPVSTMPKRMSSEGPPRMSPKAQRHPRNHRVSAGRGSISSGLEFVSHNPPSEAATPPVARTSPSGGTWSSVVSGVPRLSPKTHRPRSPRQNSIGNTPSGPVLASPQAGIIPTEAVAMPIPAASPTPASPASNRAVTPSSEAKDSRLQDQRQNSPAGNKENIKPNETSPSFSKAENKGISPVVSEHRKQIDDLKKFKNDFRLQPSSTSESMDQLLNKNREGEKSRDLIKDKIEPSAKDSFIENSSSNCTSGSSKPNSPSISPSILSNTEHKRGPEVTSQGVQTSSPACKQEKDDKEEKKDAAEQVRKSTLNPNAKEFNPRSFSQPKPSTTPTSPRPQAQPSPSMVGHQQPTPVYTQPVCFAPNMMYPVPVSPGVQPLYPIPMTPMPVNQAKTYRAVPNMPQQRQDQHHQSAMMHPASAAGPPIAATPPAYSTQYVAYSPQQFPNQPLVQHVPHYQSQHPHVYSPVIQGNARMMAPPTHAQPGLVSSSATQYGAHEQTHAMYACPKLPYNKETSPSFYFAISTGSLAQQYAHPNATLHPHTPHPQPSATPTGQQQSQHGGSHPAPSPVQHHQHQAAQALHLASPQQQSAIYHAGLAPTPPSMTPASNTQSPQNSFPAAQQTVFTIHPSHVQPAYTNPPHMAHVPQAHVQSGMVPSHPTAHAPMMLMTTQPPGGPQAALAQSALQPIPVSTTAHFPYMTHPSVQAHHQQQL

The assay addresses Ataxin-2 (Homo sapiens) (UniProt Q99700). The experiment in a line: qHTS for Inhibitors of ATXN expression. In kind it is functional. Background: Quantitative high-throughput screening tests each substance at several concentrations.
Consider `COc1ccccc1CCn1cnc(-c2ccc(Br)cc2)c1C(C)C`, for which the Potency is 25.1 µM (active).

`N=c1c(C(=O)NCC2CCCO2)cc2c(=O)n3ccccc3nc2n1Cc1ccc(F)cc1` (configuration not stated): the Potency result was “inactive”.

Turning to `CCCOc1ccc(C(=O)C(CCC(CNCC)C(=O)c2ccc(OCCC)cc2)CNCC)cc1` (configuration not stated), the Potency was 22.4 µM (active).

Consider `COc1ccc(C2Nc3cc(OC)ccc3-n3cccc32)cc1` (configuration not stated), for which the Potency result is “inactive”.

`COc1cc(NS(=O)(=O)c2ccc3ccccc3c2)c2ncccc2c1`: the Potency entry is “inactive”.

In the case of `O=C(CN1C(=O)/C(=C/c2ccccc2F)Oc2ccccc21)N1CCN(c2ccccn2)CC1`, the Potency result is “inactive”.

Consider `COc1ccc(C(=O)/C=C/c2ccc(O)cc2)c(O)c1C/C=C(\C)CCC=C(C)C`, for which the Potency is 39.8 µM (active).

For `CCc1cc(S)n2c(nc3ccccc32)c1C#N`, the Potency entry is “inactive”.

With `COc1ccc(C(=O)Nc2cccc(/C=C/c3nc(O)c4ccccc4n3)c2)cc1`, the Potency is 25.1 µM (active).

For `COc1cccc(C(C(=O)NC(C)(C)C)N(C(=O)CCC(=O)Nc2cc(C)on2)c2ccc3c(c2)OCCO3)c1OC` (configuration not stated), the Potency entry is “inactive”.

For the molecule `CSCCC1NC(=O)N(CC(=O)Nc2ccc(Br)cc2Br)C1=O` (configuration not stated), the Potency entry was “inactive”.

On to `COc1ccc2nc(NCCN=C(S)NCCCN3CCOCC3)c(C#N)cc2c1`, for which the Potency entry is “inactive”.

With `CC(=O)NC1C(=O)N(CCN2CCOCC2)c2ccc(C)cc21` (configuration not stated), the Potency result was “inactive”.

As to `COc1ccc(-c2c(C)c3ccc(O)cc3oc2=O)cc1OC`, the Potency entry was “inactive”.

On to `Fc1ccc(-c2ncc3ccccn23)cc1`, for which the Potency result was “inactive”.

For the molecule `N#CC1=C(N)Oc2c(oc(CO)cc2=O)C1c1ccccc1[N+](=O)[O-]` (configuration not stated), the Potency result is “inactive”.

On to `Cc1ccc(S(=O)(=O)N(C)CC(=O)NCC(c2ccc(F)cc2)N2CCOCC2)cc1` (configuration not stated), for which the Potency result is “inactive”.

Turning to `O=S(=O)(c1ccc(N2CCC(c3ccc(Cl)cc3)=N2)cc1)N(CCO)CCO`, the Potency result was “inactive”.

Regarding `Cc1ccc2sc(N(CCCN(C)C)C(=O)CCS(=O)(=O)c3ccccc3)nc2c1C`, the Potency was 22.4 µM (active).

On to `CC(C)CC1C(=O)N(Cc2cn(Cc3ccco3)nn2)CCS(=O)(=O)N1Cc1ccc(-c2ccc(F)nc2)cc1` (configuration not stated), for which the Potency was 25.1 µM (active).

As for `O=C(O)CC/C(=N/NC(=O)CNC(=O)Cc1ccccc1)c1ccccc1`, the Potency result is “inactive”.

With `N#CCC(=O)Nc1ccc(C(=O)NNC(=O)c2ccccc2-n2cccc2)cc1`, the Potency result is “inactive”.

`N=c1c(C(=O)NC2CCCC2)cc2c(=O)n3ccccc3nc2n1Cc1ccccc1`: the Potency entry was “inactive”.

With `Nc1[nH]c(C(=O)c2ccccc2)c(-c2ccccc2C(F)(F)F)c1C(=O)NCCc1c[nH]c2ccccc12`, the Potency was 25.1 µM (active).

Consider `CCCC(=O)n1nc(-c2ccc(C)cc2)nc1NCc1ccco1`, for which the Potency result was “inactive”.

Turning to `Fc1cccc(Cl)c1CNc1ccc(N2CCCC2)cc1`, the Potency entry is “inactive”.

Regarding `O=C(OCCOc1ccccc1Cl)c1cc(S(=O)(=O)N2CCCCC2)ccc1N1CCOCC1`, the Potency result is “inactive”.

As to `CCCn1nc(NC(=O)C(C)(C)C)c2cc3cc(OC)ccc3nc21`, the Potency result is “inactive”.

As for `O=c1cc(-c2ccccc2)c2c(O)cc(O)cc2o1`, the Potency entry was “inactive”.

Take `Cc1ccc(C(=O)c2c(C)oc3c2C(=O)C(=O)c2ccccc2-3)cc1`: the Potency is 39.8 µM (active).

Take `COc1ccc(-n2c(NC(=O)c3ccco3)c(C#N)c3nc4ccccc4nc32)cc1`: the Potency result is “inactive”.

In the case of `Nc1ccc(-c2c3ccccc3nc3ccccc23)cc1`, the Potency entry was “inactive”.

Consider `COc1ccc(-c2cc(C(=O)NN)[nH]n2)cc1OC`, for which the Potency result is “inactive”.

With `CNc1ccc(N=Nc2cc[n+]([O-])cc2C)cc1C`, the Potency was 28.2 µM (active).

Turning to `COc1ccccc1N1C(=O)C2C(C(=O)c3ccccc3)=NN(c3ccc(Br)cc3)C2C1=O` (configuration not stated), the Potency entry is “inactive”.

With `CN(C)S(=O)(=O)c1ccc2[nH]cc(/C=C/c3nc4ccccc4c(=O)n3-c3ccccc3)c2c1`, the Potency entry was “inactive”.

Take `O=C(CN1C(=O)c2cccc3cccc1c23)NC1CCCC1`: the Potency result is “inactive”.

In the case of `COc1cc(/C=C2\CC/C(=C\c3cc(OC)c(O)c(OC)c3)C2=O)cc(OC)c1O`, the Potency was 28.2 µM (active).

Take `CCc1nc(N2CCN(C(=O)CCl)CC2)c2c3c(sc2n1)CC(C)CC3` (configuration not stated): the Potency is 35.5 µM (active).

Take `COCCn1c(-c2ccc(-c3ccc([N+](=O)[O-])cc3Br)o2)nc2c1c(=O)[nH]c(=O)n2CC(C)C`: the Potency entry is “inactive”.

For the molecule `Fc1ccc(-n2c(-c3cccs3)nc3nc4ccccc4nc32)cc1`, the Potency entry was “inactive”.

Take `CC(=O)Oc1c(-c2ccc(Br)o2)oc2ccccc2c1=O`: the Potency result is “inactive”.

As for `COc1ccc(-c2cc3ccc(O)cc3oc2=O)cc1`, the Potency result is “inactive”.

On to `Nc1cccc2c1C(=O)N(CCOc1ccc(F)cc1)C2=O`, for which the Potency result was “inactive”.

On to `NC(Cc1ccc(C(F)(F)F)cc1)c1csc(NC(=O)Nc2ccccc2Cc2ccccc2)n1` (configuration not stated), for which the Potency is 35.5 µM (active).

For the molecule `COc1ccc(C2C=C(C)Nc3nc4ccccc4n32)cc1` (configuration not stated), the Potency entry is “inactive”.

On to `COC(=O)C1=C(C)NC(=O)NC1c1ccc(OC(=O)c2ccco2)cc1` (configuration not stated), for which the Potency entry was “inactive”.

For the molecule `COc1ccc(C2=CC(c3ccc(OC)c(OC)c3)n3nnnc3N2)c(OC)c1` (configuration not stated), the Potency entry was “inactive”.

Regarding `O=C(/C=C/c1cccc([N+](=O)[O-])c1)n1cnc2ccccc21`, the Potency was 20 µM (active).

As to `CCn1c(NCc2ccc(OC)cc2)nc2ccccc21`, the Potency entry was “inactive”.

Take `CC(C)(C)NCC(O)CON=C1c2ccccc2-c2ccccc21` (configuration not stated): the Potency entry is “inactive”.

With `O=[N+]([O-])c1ccc(COc2ncnc3ccccc23)cc1`, the Potency entry is “inactive”.

Turning to `Cc1c(CCOC(=O)CC23CC4CC(CC(C4)C2)C3)sc[n+]1CC(=O)c1ccccc1`, the Potency is 29.9 µM (active).

Turning to `COc1ccc([C@@H](C)NC(=O)CCc2nnc(-c3cc(C)on3)o2)cc1`, the Potency entry was “inactive”.

Turning to `CC[C@@H]1C(c2ccccc2)=NN(c2ccccc2)[C@H]1C(=O)N1CCOC1=O`, the Potency entry was “inactive”.

`CC12CCC(C(=O)N(CC3CO3)C1=O)C2(C)C` (configuration not stated): the Potency result is “inactive”.

For the molecule `COCc1cc(C)nc(SCC(=O)Oc2ccc(Cl)cc2)c1C#N`, the Potency result was “inactive”.

For the molecule `CC(C)c1noc(-c2ccccc2OCC(=O)Nc2ccccc2[N+](=O)[O-])n1`, the Potency was 39.8 µM (active).

In the case of `C[C@@H]1CCCCO[C@H](CN(C)Cc2ccccc2)[C@@H](C)CN([C@H](C)CO)C(=O)c2cc(NS(=O)(=O)c3ccc(Cl)cc3)ccc2O1`, the Potency is 35.5 µM (active).

With `O=C(NCCO)/C(=C\c1ccco1)NC(=O)c1cccs1`, the Potency result was “inactive”.

Take `CC(=O)Nc1ccc(C(=O)Nc2ccncc2)cc1`: the Potency entry was “inactive”.

As to `Oc1c(Br)cc(Cl)cc1/C=N/c1ccc(N2CCOCC2)cc1`, the Potency entry was “inactive”.

Take `COc1cc(C2CC(c3cccs3)=NN2C(=O)CCl)ccc1OC(F)F` (configuration not stated): the Potency was 39.8 µM (active).

In the case of `CCc1ccc(-c2cc(C(F)(F)F)n3nc(C(=O)Nc4cnn(Cc5ccccc5C)c4)cc3n2)s1`, the Potency result was “inactive”.

As for `N#Cc1c2ccc(O)cc2n2ccccc12`, the Potency entry was “inactive”.

Turning to `CCC(C)n1c(=N)c(C(=O)NCc2ccco2)cc2c(=O)n3cc(C)ccc3nc21` (configuration not stated), the Potency result is “inactive”.

Take `CCN(CC)c1ccc2cc(-c3nc(-c4ccc(OC)cc4)cs3)c(=O)oc2c1`: the Potency entry was “inactive”.

Turning to `CC1=C(C(=O)N(C(C)C)C(C)C)CC(CC(=O)NC(c2ccccc2)c2ccccc2)C(=O)N1CCC1=CCCCC1` (configuration not stated), the Potency is 39.8 µM (active).

Consider `CC(=O)Nc1ccc(NS(=O)(=O)c2cc(-c3cnc(C4CC4)o3)ccc2C)cc1`, for which the Potency entry was “inactive”.

Turning to `Nc1c(S(=O)(=O)c2cccs2)c2nc3ccccc3nc2n1/N=C/c1cccc(O)c1`, the Potency was 39.8 µM (active).

As to `CCc1cc(=O)oc2c(CN3CCCC3)c(O)c(Cl)cc12`, the Potency result was “inactive”.

Regarding `CC(=O)Oc1ccc(OC(C)=O)c(SCCCCCCl)c1`, the Potency entry was “inactive”.

Take `Cc1c(CC(=O)NCC(=O)O)c(=O)oc2cc3oc4c(c3cc12)CCCC4`: the Potency entry is “inactive”.

`CC(=O)OCCCCCCCCCCC[N+]1(C)CCCCC1`: the Potency result is “inactive”.

Turning to `CCOC(=O)c1c(CSC(=N)N)n(C)c2cc(Br)c(OC(C)=O)cc12`, the Potency was 35.5 µM (active).

On to `CCOC(=O)c1cc2c(=O)n3ccccc3nc2n(CC2CCCO2)/c1=N\C(=O)c1ccccc1F` (configuration not stated), for which the Potency result was “inactive”.

On to `CCCCCCn1c(=O)n2n(c1=O)C[C@]1(OC(=O)NCC3CCCCC3)CN(S(=O)(=O)c3ccc(C)cc3)C[C@]1(O)C2`, for which the Potency is 31.6 µM (active).

For the molecule `N#C/C(=C\c1c(Oc2ccccc2Cl)nc2ccccn2c1=O)C(=O)NC1CCS(=O)(=O)C1` (configuration not stated), the Potency result was “inactive”.

On to `CCCCc1c(-c2cccc(F)c2)ncn1CCc1ccccc1OC`, for which the Potency was 39.8 µM (active).

As to `COc1ccc(/C=C2\SC(=S)N(NS(=O)(=O)c3ccccc3)C2=O)c(OC)c1`, the Potency was 39.8 µM (active).

As for `CC(C)c1ccc(C2=CC(c3ccc(C(C)C)cc3)n3nnnc3N2)cc1` (configuration not stated), the Potency entry is “inactive”.

For `O=C(NCCOc1ccccc1Cl)C(=O)c1c[nH]c2ccccc12`, the Potency result was “inactive”.

In the case of `CCC(C)NC(=O)c1cc2c(=O)n3cccc(C)c3nc2s1` (configuration not stated), the Potency result was “inactive”.

With `C=CCNC(=O)c1ccccc1NC(=O)Cc1ccccc1[N+](=O)[O-]`, the Potency entry was “inactive”.

Regarding `O=[N+]([O-])c1ccc(-c2cn3nc(-c4ccccc4)c(-c4ccccc4)nc3n2)cc1`, the Potency result is “inactive”.

Regarding `O=C(CCl)Nc1cccc(Oc2ccccc2)c1`, the Potency was 8.44 µM (active).

In the case of `CCOCCCn1/c(=N/C(C)=O)c(C(=O)OCC)cc2c(=O)n3ccccc3nc21`, the Potency entry is “inactive”.

`NC(=O)c1nsc(C(=O)N(c2cccc(O)c2)C(C(=O)NC2CCCC2)c2ccc(Cl)cc2)c1N` (configuration not stated): the Potency result was “inactive”.

Take `O=C(NCCc1ccc(Cl)cc1)c1ccc2c(c1)N(Cc1ccc(F)cc1Cl)C(=O)CS2`: the Potency was 14.1 µM (active).

For `CCOC(=O)c1c(N=C(S)N2CCOCC2)sc(C)c1C`, the Potency result is “inactive”.

With `O=C(/C=C/Nc1ccc(S(=O)(=O)Nc2ncccn2)cc1)c1ccc(Cl)c(Cl)c1`, the Potency result is “inactive”.

With `S=C(NN=C(c1ccccc1)c1ccccn1)N(Cc1ccccn1)Cc1ccccn1`, the Potency was 15.8 µM (active).

Turning to `COCCNC(=O)/C(C#N)=C/c1c(N2CCN(C)CC2)nc2c(C)cccn2c1=O`, the Potency entry was “inactive”.

As to `CC(=O)NCc1ccc(C(=O)CCl)s1`, the Potency was 16.8 µM (active).

`CC(C)CN1C(=O)/C(=C/c2c[nH]nc2-c2ccccc2)SC1=S`: the Potency is 39.8 µM (active).

On to `COc1ccc(C(=O)NN=C2CCCC2)cc1`, for which the Potency entry was “inactive”.

Regarding `Cc1c(C(=O)NCc2ccc3c(c2)cc(C)n3C)cccc1[N+](=O)[O-]`, the Potency entry was “inactive”.

`N#CCCN(Cc1ccccc1)C(C(=O)NC1CCCCC1)c1cc2ccccc2o1` (configuration not stated): the Potency was 39.8 µM (active).

On to `CCCC(=O)NC(c1ccc(OC)cc1)c1ccc2cccnc2c1O` (configuration not stated), for which the Potency entry is “inactive”.

Take `COc1ccc(NC(=S)N(CCCN2CCCC2)Cc2cccn2Cc2ccc(Cl)cc2)cc1Cl`: the Potency was 39.8 µM (active).

In the case of `Cc1cccc(C2=NN(c3ccccc3)[C@@H](C(=O)N3CCOC3=O)[C@@H]2c2ccc(F)cc2)c1`, the Potency result is “inactive”.

On to `COc1ccc(N2CCN(CCN3C(=O)c4ccccc4C3=O)CC2)cc1`, for which the Potency entry is “inactive”.

(Values after ChEMBL document CHEMBL1201862, “PubChem BioAssay data set” (2004).)
